Broadly, the inhibition is the share of the control response that was lost under treatment.

This passage reports inhibition results from PubChem BioAssay.

Calls of active or inactive are those of the source. The rule behind the calls is not given here.

This assay deals with Pantothenate synthetase (Mycobacterium tuberculosis (strain ATCC 25618 / H37Rv)) (UniProt P9WIL5). Description: Coupled enzyme confirmation of inhibitors against recombinant Mtb PanC (AID 375).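 Note: 0% = full reaction with vehicle and 100% = no enzyme background.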 The conditions noted are these: coupled enzyme assay; at 10 µM, active compounds read high.
Chain of Pantothenate synthetase (Mycobacterium tuberculosis (strain ATCC 25618 / H37Rv)) (P9WIL5 whole entry, looked up): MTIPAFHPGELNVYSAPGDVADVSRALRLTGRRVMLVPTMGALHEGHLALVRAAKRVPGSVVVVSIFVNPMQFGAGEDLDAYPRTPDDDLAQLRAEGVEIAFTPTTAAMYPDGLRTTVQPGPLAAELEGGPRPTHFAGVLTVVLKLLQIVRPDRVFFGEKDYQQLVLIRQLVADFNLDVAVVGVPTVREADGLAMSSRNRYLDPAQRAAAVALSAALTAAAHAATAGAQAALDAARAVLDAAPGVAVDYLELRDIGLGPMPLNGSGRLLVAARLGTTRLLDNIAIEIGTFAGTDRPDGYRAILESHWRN
On to `COc1ccc(C2=Nn3c(nnc3-c3cccnc3)SC2)cc1`, for which the inhibition is 0% (inactive).

Regarding `COCCNC(=O)Cn1cc2c(n1)CCCCC2`, the inhibition is 1% (inactive).

`CCCCCC1CC(CC(C)C(=O)Nc2nncs2)C(=O)O1` (stereo not drawn): the inhibition is 9% (inactive).

`CCN1CCN(CCCNC(=O)C2c3ccccc3C(=O)N(C)C2c2ccc(OC)cc2)CC1` (stereo not drawn): the inhibition was 0% (inactive).

`CC(=O)Nc1cccc(NC(=O)C2CCCN2C(=O)Nc2ccc(C)cc2)c1` (stereo not drawn): the inhibition is 0% (inactive).

Consider `CCOC(=O)c1sc2nc(NC(=O)C3CCCCC3)sc2c1C`, for which the inhibition is 2% (inactive).

As to `Cc1ccc2nc(NC(=O)C3CCCN(S(=O)(=O)c4cnc[nH]4)C3)sc2c1` (stereo not drawn), the inhibition was 1% (inactive).

As to `CCOC(=O)c1cnc(-n2nc(C)cc2C)nc1Nc1cccc(C(C)=O)c1`, the inhibition was 0% (inactive).

For `CC(C)CSc1nc2ccccc2n1CC(N)=O`, the inhibition is 5% (inactive).

For the compound `CCOC(=O)C1CCN(c2c(NC3CCCCCCC3)c(=O)c2=O)CC1`, the inhibition is 3% (inactive).

`CCN(C(=O)CCc1nc(-c2ccccc2F)no1)c1cc(OC)ccc1OC`: the inhibition is 0% (inactive).

Turning to `COC1CCCCC1Nc1cccc(SC)c1` (stereo not drawn), the inhibition is 0% (inactive).

As to `Oc1ccc(N2CCN(C(c3ccncc3)c3nnnn3C3CCCC3)CC2)cc1` (stereo not drawn), the inhibition was 11% (inactive).

On to `CC1CCN(S(=O)(=O)c2ccc3[nH]cc(C(=O)NCCN4CCOCC4)c(=O)c3c2)CC1`, for which the inhibition was 0% (inactive).

On to `CCOC(=O)c1ccc(NC(=O)CC2SC(=NC)N(C)C2=O)cc1` (stereo not drawn), for which the inhibition was 2% (inactive).

For `CCCn1c(OC)nc2c1c(=O)n(C)c(=O)n2C`, the inhibition was 0% (inactive).

For the compound `CS(=O)(=O)N1CCN(CC2CC3C=CC2C3)CC1` (stereo not drawn), the inhibition was 8% (inactive).

Turning to `Cc1cc(NC(=O)COC(=O)C2COc3ccccc3O2)no1` (stereo not drawn), the inhibition was 4% (inactive).

Take `Cc1cccc(N(CC(=O)N2CCCC2)S(=O)(=O)c2ccccc2)c1C`: the inhibition is 0% (inactive).

As to `CC(=O)OCC(=O)c1ccc2ccn(C(C)=O)c2c1`, the inhibition was 3% (inactive).

In the case of `COc1ccc(Cl)cc1S(=O)(=O)N1CCN(c2ccc(F)cc2)CC1`, the inhibition was 0% (inactive).

Consider `CCCCn1c2c(c3ccccc31)CCc1nonc1-2`, for which the inhibition was 1% (inactive).

For the compound `Cc1nc2cc(N3CCCCC3)c(NC(=O)c3cccnc3)cc2c(=O)n1Cc1ccccc1`, the inhibition was 1% (inactive).
